High-throughput results (PubChem BioAssay)
hcDAF12 agonist: H. contortus DAF-12 nuclear receptor activators, primary screen, cell-based, luminescence, HEK293, lit1-tk-luc reporter | HEK293 hcDAF-12 lit1-tk-luc reporter; 0% DMSO, 100% Δ7-dafachronic acid | activation, % at 6.8 µM | 370,000 compounds, 1.4% hits;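 active means activation above the mean of all tested compounds plus 3 SD, cut at about 5.5% in these data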
hgDAF-12 ag: H. glycines DAF-12 receptor agonists, primary screen, cell-based, luminescence, HEK293, GAL4 fusion, UAS-luciferase; Nuclear hormone receptor DAF-12 (Heterodera glycines), GAL4 fusion; activation, % at 6.8 µM; AID 687014, 2013; HEK293 GAL4-hgDAF12 UAS-luciferase reporter, agonist luminescence; normalized to butyrate control; 370,000 compounds, 1.8% hits;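 active means activation above a cutoff set at the mean of all screened compounds plus 3 SD, cut at about 10% in these data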
DAX1 inh-1: DAX1 (NR0B1) inhibitors on StAR promoter, primary screen, cell-based, luminescence, SF-1 (NR5A1), full-length DAX-1 | HEK293T StAR-luciferase reporter, SF-1/DAX-1 repression relief | inhibition, % at 6.8 µM | 370,000 compounds, 1.1% hits;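 active means inhibition above the mean over all tested compounds plus 3 SD, cut at about 3.6% in these data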;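 further: higher inhibition means more luminescence from relief of DAX-1 repression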
ssDAF12 agonist: S. stercoralis DAF-12 nuclear receptor activators, primary screen, cell-based, luminescence, HEK293, GRIP1 co-expression, lit1-tk-luc; activation, % at 6.8 µM; 370,000 compounds, 1% hits; Nuclear hormone receptor DAF-12 (Strongyloides stercoralis); HEK293 ssDAF-12/GRIP1 lit1-tk-luc reporter; % of 3 µM dafachronic acid response;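 active means activation above the mean over all tested compounds plus 3 SD, cut at about 0.9% in these data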
DAX1 inh-2: DAX1 (NR0B1) inhibitors, primary screen, cell-based, HEK293, Gal4-DAX1, luciferase luminescence. Nuclear receptor subfamily 0 group B member 1 (Homo sapiens), P51843. inhibition, % at 6.75 µM. AID 504766, 2011. 340,000 compounds, 0.99% hits. HEK293 Gal4-DAX1 luciferase reporter;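 active means inhibition above the mean over all tested compounds plus 3 SD, cut at about 4.2% in these data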;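 further: inhibition shows as a rise in luminescence from relieved DAX1 repression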
Target sequence (P51843 207-470 limits assumed): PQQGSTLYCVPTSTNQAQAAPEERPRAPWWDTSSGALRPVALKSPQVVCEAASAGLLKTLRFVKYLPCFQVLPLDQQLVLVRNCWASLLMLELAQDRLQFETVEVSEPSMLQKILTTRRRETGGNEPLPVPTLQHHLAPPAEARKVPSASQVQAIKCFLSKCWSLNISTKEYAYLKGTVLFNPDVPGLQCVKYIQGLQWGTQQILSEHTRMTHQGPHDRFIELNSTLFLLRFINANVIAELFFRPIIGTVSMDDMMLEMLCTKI
Rev-erbA mod: modulators of Rev-erb alpha DNA binding, primary screen, biochemical, FITC-DNA, fluorescence polarization, uHTS. Nuclear receptor subfamily 1 group D member 1 (Homo sapiens), P20393. Rev-erbα–FITC-DNA binding, 90 min. activity, % at 10 µM. 370,000 compounds, 0.79% hits. AID 1259318, 2017;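 active means activity above about 14%, limit read from the data; passing the limit was not always enough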
Numbers stand for hits; n = inactive; x = not tested or not shown. An excerpt weighted towards active compounds, which were near 4.8% of everything screened.

SMILES	hcDAF12 agonist	hgDAF-12 ag	DAX1 inh-1	ssDAF12 agonist	DAX1 inh-2	Rev-erbA mod
Cc1ccc(OCCCC(=O)NC2CCCCC2)cc1	n	n	n	n	5.0	n
NC(=O)[C@@H]1CCCN1C(=O)c1cc(COc2ccc3c(c2)CCCC3)on1	n	n	4.5	n	n	n
O=S1(=O)CCN2N=C(C3CC3)SC2=N1	n	n	n	n	6.2	n
Cc1ccsc1/C=N/n1c(-c2ccccn2)n[nH]c1=S	5.7	n	n	n	n	n
C/C=C/c1ccccc1OCCCN1CCC(C(O)(c2ccccc2)c2ccccc2)CC1	n	n	n	n	x	n
COC(=O)[C@]12C[C@H](CC(=O)NCC34CC5CC(CC(C5)C3)C4)C(=O)N(Cc3ccc4c(c3)OCO4)C1=C[C@H](C(C)(C)C)O[C@@H]2C	n	n	n	n	x	n
COc1ccc(NC(=O)c2ccccc2NC(=O)CSc2ccc(C)cc2)cc1	5.9	n	n	n	n	n
COC(=O)c1sc(=S)n(Cc2ccccc2)c1C	n	n	n	n	12	n
COc1ccccc1N1CCN(/N=C/C(Cl)=C/c2ccccc2)CC1	n	n	n	n	5.0	n
CC[C@H](C)[C@H](N)C(=O)O	x	x	x	x	x	n
O=C(CC1OC(=O)c2ccccc21)NCC1COc2ccccc2O1 (stereo unspecified)	n	n	n	n	n	n
CCc1nc(SCC(=O)Nc2cc(C)on2)c2c(C)c(C)sc2n1	n	n	n	n	5.7	n
C[C@@H]1CCCN1c1cccc2c1S(=O)(=O)N1CC[C@@H](C1)O2	n	n	n	n	x	n
COc1ccc(N=Cc2oc3ccc4ccccc4c3c2O)cc1	n	n	n	1.2	n	n
Nc1nc(Cl)nc2c1ncn2[C@@H]1O[C@H](CO)[C@@H](O)[C@@H]1F	n	n	n	n	x	n
CC(=C/c1ccccc1)/C=N/n1c(C)n[nH]c1=S	n	n	n	n	4.7	n
CCOC(=O)C1=NOC(C(=O)NCc2ccccc2)(C(=O)c2ccc(OC)cc2)C1 (stereo unspecified)	n	n	n	n	x	n
C=CCN1C(=O)[C@@H](CC(=O)NCc2ccc(C)o2)[C@]2(C(=O)OC)CCCCC=C12	n	n	n	n	x	n
O=C1NC(c2cccc([N+](=O)[O-])c2)=CCN1c1ccccc1O	n	n	n	2.3	n	n
COc1ccc2[nH]c3c(c2c1)CCN[C@]31C(=O)N(C)c2ccc(Br)cc21	n	n	n	1.1	x	n
CC(C)(C)S(=O)(=O)N1Cc2cc(CO)ccc2[C@@H]1CCO	n	n	n	n	x	n
CN(C(=O)c1cn(C)c2ccccc12)c1ccc(Oc2cccnc2)cc1	n	n	n	n	x	n
CC(/C=N/NC(=O)CSc1nc2ccccc2n1C)=C\c1ccco1	6.0	n	n	n	n	n
O=C(Cc1sc(-c2ccccc2Cl)nc1-c1ccccc1)Nc1ccccc1	n	n	n	n	n	n
Cc1cc(C)cc(NC(=O)c2cccc(NC(=O)c3ccco3)c2)c1	n	n	n	n	n	n
SMILES	hcDAF12 agonist	hgDAF-12 ag	DAX1 inh-1	ssDAF12 agonist	DAX1 inh-2	Rev-erbA mod
Cc1ccc(O)c(C(=O)CC(=O)c2ccc(Cl)cc2)c1	n	11	n	n	n	n
O=C(Nc1ccc2nn(-c3ccccc3)nc2c1)c1cccnc1	n	n	n	n	n	n
CCOC(=O)/C(C#N)=C/Nc1cc(OC)ccc1OC	n	n	n	n	n	n
Cc1cc(-c2ccc(Cl)cc2)n2nc(C)cc2n1	n	n	n	n	n	n
Nc1ccc(F)c(CN2CCN(c3ncc(Cc4ccccc4)cn3)CC2)c1	n	n	n	n	x	n
O=C(C(=O)N1CCC(CNC(=O)C2COc3ccccc3O2)CC1)c1cccs1 (stereo unspecified)	n	n	n	n	x	n
O=C(CC1C[C@H](C(=O)N2CCOCC2)[C@@]2(CCC3CCCC3)c3[nH]c4ccccc4c3CCN2C1=O)NCCC1=CCCCC1 (stereo partly specified)	n	n	n	n	n	n
COc1ccc2sc(NC(C)=O)nc2c1	n	11	n	n	n	n
O=C(CC(=O)c1cc(Cl)ccc1O)c1ccccc1	n	12	n	n	n	n
CC1(c2ccncc2)Nc2ccccc2-c2nc3ccccc3n21 (stereo unspecified)	n	12	n	n	n	n
CCNS(=O)(=O)c1ccc(-c2ccc(-n3cnnn3)cc2)cc1	n	n	n	n	6.3	n
CSc1ncc(C(=O)Nc2ccccc2)cn1	n	n	n	n	n	n
CCOc1ccc(C(=O)NCC(=O)OCc2nnc(-c3ccccc3)o2)cc1OCC	n	n	4.2	n	n	n
CN(C)N=Nc1ccc(-c2cn(Cc3ccccc3)cn2)cc1	n	n	n	1.0	n	n
COc1ccccc1-n1cnc2cc(NCc3ccccn3)ccc21	n	n	n	n	n	n
CC(C)c1ccc(OCC(=O)N2CCCCCC2)c(Br)c1	n	11	n	n	n	n
CCC(=O)Nc1cccc(NC(=O)c2cc3ccccc3o2)c1	n	11	n	n	n	n
O=c1c2c(c1=O)N(CCP(=O)(O)O)CCCN2	x	x	x	x	x	n
C=CCSc1nncn1/N=C/c1ccc(OC)cc1	n	11	n	n	4.9	n
Cc1oc2c(C)c3oc(=O)c(CCC(=O)N4C[C@H]5C[C@@H](C4)c4cccc(=O)n4C5)c(C)c3cc2c1C	n	n	n	n	4.9	n
Cc1cc(C)cc(-n2ncc3c2CCCC3NC(=O)c2csnn2)c1 (stereo unspecified)	n	n	4.5	n	n	n
OC[C@H]1O[C@H](OCc2ccccc2)[C@H](O[C@@H]2OC[C@@H](O)[C@H](O)[C@H]2O)[C@@H](O)[C@@H]1O	n	n	n	n	6.3	n
CCN(CC)CCN1C(=O)C(=O)/C(=C(/O)c2ccc(OC(C)C)cc2)C1c1ccncc1 (stereo unspecified)	n	n	n	n	n	n
